# Test results taken from paper PMC11062922 (Nature Chemical Biology, 2023).
# Read-outs that look alike come from different tables or passages of the source.
# Columns and labels:
# Set-up in all cases: species or system human, MV4-11 + K-562 + COLO205 + SK-N-BE2 + OVCAR-8
# ATR = settings: read-out: apparent Kd, n = 1
# JAK2 = settings: read-out: apparent Kd, n = 1
# PRKCB = settings: read-out: apparent Kd, n = 1
# FGFR1 = settings: read-out: apparent Kd, n = 1
# IRAK4 = settings: read-out: apparent Kd, n = 1
# MAP4K1 = settings: read-out: apparent Kd, n = 1
# STK26 = settings: read-out: apparent Kd, n = 1
# MAPKAPK2 = settings: read-out: apparent Kd, n = 1
# CDC7 = settings: read-out: apparent Kd; compound concentrations: 100 nM and 1000 nM (sheet 'Samples'), CATDS: 3.6033754639237303E-2; n = 1
# NLK = settings: read-out: apparent Kd, n = 1
# JAK1 = settings: read-out: apparent Kd, compound concentrations: 100 nM and 1000 nM (sheet 'Samples'), n = 1
# ACAD11 = settings: read-out: apparent Kd, n = 1
# NQO2 = settings: read-out: apparent Kd; compound concentrations: 100 nM and 1000 nM (sheet 'Samples'), CATDS: 3.2370847772948297E-2; n = 1
# ULK3 = settings: read-out: apparent Kd, n = 1
# ACVR1 = settings: read-out: apparent Kd; compound concentrations: 100 nM and 1000 nM (sheet 'Samples'), CATDS: 3.1800553905839801E-2; n = 1
# CDK5 = settings: read-out: apparent Kd, compound concentrations: 100 nM and 1000 nM (sheet 'Samples'), n = 1
# [1] = compound concentrations:100 nM and 1000 nM (sheet 'Samples')
smiles,measurement,setting,value
Clc1cc(Cl)cc(Nc2ccnc(Nc3cc(Cl)cc(Cl)c3)n2)c1 [GSK175726A],potency estimated from few doses,"ATR; compound concentrations: 100 nM and 1000 nM (sheet 'Samples'), CATDS: 1.4419933534352201E-2",267 nM
same,potency estimated from few doses,"JAK2; compound concentrations: 100 nM and 1000 nM (sheet 'Samples'), CATDS: 2.01521439750539E-2",131 nM
CN1C[C@@H]2Cn3c(c(C4=C(c5cn(C)c6ccccc56)C(=O)NC4=O)c4ccccc43)C[C@H]2C1.Cl [RO0320234-001],potency estimated from few doses,ATR; [1],438 nM
same,potency estimated from few doses,"PRKCB; compound concentrations: 100 nM and 1000 nM (sheet 'Samples'), CATDS: 3.7076657703329602E-2",28.4 nM
CNC(=O)c1ccccc1Nc1nc(Nc2ccc(N3CCOCC3)cc2)ncc1Cl.Cl [GSK1576028A],potency estimated from few doses,FGFR1; [1],844 nM
same,potency estimated from few doses,IRAK4; [1],593 nM
same,potency estimated from few doses,MAP4K1; [1],387 nM
same,potency estimated from few doses,STK26; [1],1360 nM
Cc1ccc2c(-c3ccncc3)c(-c3ccc(F)cc3)nn2c1.Cl [GW461484A],potency estimated from few doses,ATR; [1],838 nM
same,potency estimated from few doses,MAPKAPK2; [1],573 nM
Fc1ccc(-c2c(-c3ccncc3)[nH]c3cccnc23)cc1 [RO1153853-000],potency estimated from few doses,"MAPKAPK2; compound concentrations: 100 nM and 1000 nM (sheet 'Samples'), CATDS: 8.5753103075807094E-2",373 nM
Cl.ON=C1CCc2cc(-c3nc(C4CCNCC4)[nH]c3-c3ccncc3)ccc21 [SB-614067-R],potency estimated from few doses,MAPKAPK2; [1],874 nM
CCn1c(-c2nonc2N)nc2c(C#CC(C)(C)O)nc(OCCN)cc21.CCn1c(-c2nonc2N)nc2c(C#CC(C)(C)O)nc(OCCN)cc21.Cl.Cl [GSK902056A],potency estimated from few doses,PRKCB; [1],1980 nM
CCn1c(-c2nonc2N)nc2c(-c3ccccc3)ncc(OCCCN)c21.CCn1c(-c2nonc2N)nc2c(-c3ccccc3)ncc(OCCCN)c21.O=C(O)C(F)(F)F.O=C(O)C(F)(F)F [GSK260205A],potency estimated from few doses,CDC7,714 nM
same,potency estimated from few doses,"MAPKAPK2; compound concentrations: 100 nM and 1000 nM (sheet 'Samples'), CATDS: 0.102958619201112",74.4 nM
same,potency estimated from few doses,"NLK; compound concentrations: 100 nM and 1000 nM (sheet 'Samples'), CATDS: 6.7931350663373802E-2",162 nM
CCn1c(-c2nonc2N)nc2c(C#CC(C)(C)O)nc(CN3CCCC3)cc21 [GSK1000163A],potency estimated from few doses,"NLK; compound concentrations: 100 nM and 1000 nM (sheet 'Samples'), CATDS: 0.163177352109245",1980 nM
Cl.Nc1c(C(=O)c2cccc(C#CCN3CCCCC3)c2)cnn1-c1ccc(F)cc1 [RO1154461-001],potency estimated from few doses,"FGFR1; compound concentrations: 100 nM and 1000 nM (sheet 'Samples'), CATDS: 1.0359283946495801E-2",1680 nM
same,potency estimated from few doses,JAK1; CATDS: 1.11252993768114E-2,1290 nM
same,potency estimated from few doses,"JAK2; compound concentrations: 100 nM and 1000 nM (sheet 'Samples'), CATDS: 2.2434778262680002E-2",240 nM
CC(C)N1CCC(n2cnc(-c3ccc(F)cc3)c2-c2ccnc(N)n2)CC1 [SB-223132],potency estimated from few doses,FGFR1; [1],2190 nM
same,potency estimated from few doses,MAPKAPK2; [1],7.02 nM
same,potency estimated from few doses,NLK; [1],195 nM
CN(c1ccc(NC(=O)N2CCN(CCCN3CCOCC3)CC2)cc1)c1ccnc(Nc2ccc(CS(C)(=O)=O)cc2)n1.Cl [GW830899A],potency estimated from few doses,"ACAD11; compound concentrations: 100 nM and 1000 nM (sheet 'Samples'), CATDS: 1.8100646511475499E-2",2060 nM
same,potency estimated from few doses,NQO2,552 nM
same,potency estimated from few doses,"ULK3; compound concentrations: 100 nM and 1000 nM (sheet 'Samples'), CATDS: 2.3659630965279298E-2",1010 nM
Cl.NCc1ccc(-c2nc(-c3ccc(Cl)c(O)c3)c(-c3ccncc3)[nH]2)cc1 [SB-476429-A],potency estimated from few doses,JAK2; [1],347 nM
same,potency estimated from few doses,MAPKAPK2; [1],94.8 nM
Cc1cccc2c(-c3ccncn3)c(-c3ccc(F)cc3)nn12 [GW515532X],potency estimated from few doses,"MAPKAPK2; compound concentrations: 100 nM and 1000 nM (sheet 'Samples'), CATDS: 0.245203674473806",1400 nM
O=C1NC(=O)C(N2CCc3ccccc32)=C1c1ccccc1Cl [SB-373598],potency estimated from few doses,ATR; [1],605 nM
same,potency estimated from few doses,FGFR1; [1],1250 nM
same,potency estimated from few doses,ULK3; [1],1450 nM
Cc1ccc(Nc2ccnc(Nc3ccc4c(c3)CS(=O)(=O)C4)n2)cc1O.Cl [GW579362A],potency estimated from few doses,ACVR1,1030 nM
same,potency estimated from few doses,CDK5; CATDS: 3.4142296648309298E-2,844 nM
same,potency estimated from few doses,"NLK; compound concentrations: 100 nM and 1000 nM (sheet 'Samples'), CATDS: 6.6652285634060698E-2",208 nM
same,potency estimated from few doses,"ULK3; compound concentrations: 100 nM and 1000 nM (sheet 'Samples'), CATDS: 3.7183394564858599E-2",681 nM
Cl.Cl.NCC(C(=O)Nc1cc(Br)c(-c2ccnc3[nH]ccc23)s1)c1ccccc1.NCC(C(=O)Nc1cc(Br)c(-c2ccnc3[nH]ccc23)s1)c1ccccc1 (stereo not drawn) [GSK1269851A],potency estimated from few doses,ACAD11; [1],1260 nM
same,potency estimated from few doses,ATR; [1],889 nM
same,potency estimated from few doses,FGFR1; [1],1730 nM
CCOC(=O)N1CCC(n2cnc(-c3ccc(F)cc3)c2-c2ccnc(N)n2)CC1 [SB-219952],potency estimated from few doses,"ACAD11; compound concentrations: 100 nM and 1000 nM (sheet 'Samples'), CATDS: 8.6091938729062605E-3",1330 nM
same,potency estimated from few doses,"FGFR1; compound concentrations: 100 nM and 1000 nM (sheet 'Samples'), CATDS: 8.7030488552416706E-3",1280 nM
same,potency estimated from few doses,"MAPKAPK2; compound concentrations: 100 nM and 1000 nM (sheet 'Samples'), CATDS: 4.5642459422858099E-2",60.7 nM
same,potency estimated from few doses,"NLK; compound concentrations: 100 nM and 1000 nM (sheet 'Samples'), CATDS: 4.0230749785041403E-2",72.7 nM
same,potency estimated from few doses,"ULK3; compound concentrations: 100 nM and 1000 nM (sheet 'Samples'), CATDS: 8.4106356024223894E-3",1430 nM
COc1ccc(Nc2ncc(C#N)c(Nc3ccccc3C(N)=O)n2)cc1N1CCN(C)CC1.Cl [GSK1558669A],potency estimated from few doses,CDK5; CATDS: 1.3495473564992901E-2,85 nM
same,potency estimated from few doses,"FGFR1; compound concentrations: 100 nM and 1000 nM (sheet 'Samples'), CATDS: 1.43157906499466E-2",74.1 nM
same,potency estimated from few doses,"IRAK4; compound concentrations: 100 nM and 1000 nM (sheet 'Samples'), CATDS: 1.0871423307460401E-2",148 nM
same,potency estimated from few doses,JAK1; CATDS: 1.7272230930398098E-2,49.5 nM
same,potency estimated from few doses,"MAP4K1; compound concentrations: 100 nM and 1000 nM (sheet 'Samples'), CATDS: 8.9293608568362503E-3",270 nM
same,potency estimated from few doses,"STK26; compound concentrations: 100 nM and 1000 nM (sheet 'Samples'), CATDS: 6.0521031511701004E-3",1650 nM
same,potency estimated from few doses,"ULK3; compound concentrations: 100 nM and 1000 nM (sheet 'Samples'), CATDS: 2.8443328776369899E-2",20 nM
